Source: the supplement of paper PMC11732987, “Enantioselective OTUD7B fragment discovery through chemoproteomics screening and high-throughput optimisation” (Communications Chemistry, 2025)

Tests used:
Experiment in all cases: log2 ratio of Biotin-Ahx-Ub-VS probe labelling (fragment/DMSO); higher = less target engagement (more negative = stronger competition), active = hit call of the paper (q ≤ 0.05, log2 ratio ≤ -1)
Settings in all cases: compound concentration: 200 uM; treatment time: 3 h
USP19 = molecular target: T1, USP19 (UniProt O94966)
T1 sequence (whole entry): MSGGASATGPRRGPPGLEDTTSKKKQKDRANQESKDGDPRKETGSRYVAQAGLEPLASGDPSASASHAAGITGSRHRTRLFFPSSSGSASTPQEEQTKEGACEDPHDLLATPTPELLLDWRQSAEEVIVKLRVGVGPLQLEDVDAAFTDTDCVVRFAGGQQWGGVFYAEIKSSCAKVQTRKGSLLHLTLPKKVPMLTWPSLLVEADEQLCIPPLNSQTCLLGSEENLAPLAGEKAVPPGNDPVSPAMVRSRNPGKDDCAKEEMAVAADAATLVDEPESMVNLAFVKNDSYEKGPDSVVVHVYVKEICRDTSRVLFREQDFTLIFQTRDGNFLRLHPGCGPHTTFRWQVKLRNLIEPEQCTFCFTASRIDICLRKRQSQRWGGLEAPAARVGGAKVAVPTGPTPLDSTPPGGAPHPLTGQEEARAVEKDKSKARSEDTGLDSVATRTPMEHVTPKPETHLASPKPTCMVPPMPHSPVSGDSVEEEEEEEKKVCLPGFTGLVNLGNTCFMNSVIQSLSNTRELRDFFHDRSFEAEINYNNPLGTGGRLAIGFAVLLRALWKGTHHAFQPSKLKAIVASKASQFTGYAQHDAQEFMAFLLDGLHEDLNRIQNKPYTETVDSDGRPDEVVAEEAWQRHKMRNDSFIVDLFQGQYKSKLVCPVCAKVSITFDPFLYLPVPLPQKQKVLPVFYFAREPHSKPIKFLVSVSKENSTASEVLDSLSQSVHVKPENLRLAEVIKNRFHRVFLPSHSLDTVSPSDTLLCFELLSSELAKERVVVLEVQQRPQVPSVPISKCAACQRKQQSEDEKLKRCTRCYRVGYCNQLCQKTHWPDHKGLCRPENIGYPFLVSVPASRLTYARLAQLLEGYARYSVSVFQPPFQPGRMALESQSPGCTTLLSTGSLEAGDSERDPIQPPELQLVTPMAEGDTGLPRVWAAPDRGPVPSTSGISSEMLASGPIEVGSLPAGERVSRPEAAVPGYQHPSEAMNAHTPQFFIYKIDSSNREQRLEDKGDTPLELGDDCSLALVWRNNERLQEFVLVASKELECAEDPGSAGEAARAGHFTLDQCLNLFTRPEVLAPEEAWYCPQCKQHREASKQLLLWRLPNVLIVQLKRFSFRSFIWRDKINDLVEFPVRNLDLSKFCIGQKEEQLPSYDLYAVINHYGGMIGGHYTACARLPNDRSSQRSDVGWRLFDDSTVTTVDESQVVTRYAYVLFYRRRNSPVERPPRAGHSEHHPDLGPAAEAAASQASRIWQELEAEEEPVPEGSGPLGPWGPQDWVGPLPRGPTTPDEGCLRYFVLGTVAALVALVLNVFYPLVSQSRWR
Procedure, shortened: (§1)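 Labelling with Biotin-Ahx-Ub-VS (0.5 µM final, 1 h) followed a 3 h triplicate treatment of HEK293T lysate (495 µg per sample, Tris/CHAPS/IGEPAL buffer with protease inhibitors) with fragment at 200 µM or vehicle. Labelled DUBs were NeutrAvidin-enriched, digested with LysC and trypsin, and run by diaPASEF LC-MS/MS. The values, average log2 fragment/vehicle ratios by unpaired t-test, come from global-median-normalised Spectronaut label-free quantities. Proteins with ≥2 unique peptides were used.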

USP24 = USP24 (UniProt Q9UPU5)
Procedure, shortened: as §1

USP25 = molecular target: T2, USP25 (UniProt Q9UHP3)
T2 sequence (whole entry): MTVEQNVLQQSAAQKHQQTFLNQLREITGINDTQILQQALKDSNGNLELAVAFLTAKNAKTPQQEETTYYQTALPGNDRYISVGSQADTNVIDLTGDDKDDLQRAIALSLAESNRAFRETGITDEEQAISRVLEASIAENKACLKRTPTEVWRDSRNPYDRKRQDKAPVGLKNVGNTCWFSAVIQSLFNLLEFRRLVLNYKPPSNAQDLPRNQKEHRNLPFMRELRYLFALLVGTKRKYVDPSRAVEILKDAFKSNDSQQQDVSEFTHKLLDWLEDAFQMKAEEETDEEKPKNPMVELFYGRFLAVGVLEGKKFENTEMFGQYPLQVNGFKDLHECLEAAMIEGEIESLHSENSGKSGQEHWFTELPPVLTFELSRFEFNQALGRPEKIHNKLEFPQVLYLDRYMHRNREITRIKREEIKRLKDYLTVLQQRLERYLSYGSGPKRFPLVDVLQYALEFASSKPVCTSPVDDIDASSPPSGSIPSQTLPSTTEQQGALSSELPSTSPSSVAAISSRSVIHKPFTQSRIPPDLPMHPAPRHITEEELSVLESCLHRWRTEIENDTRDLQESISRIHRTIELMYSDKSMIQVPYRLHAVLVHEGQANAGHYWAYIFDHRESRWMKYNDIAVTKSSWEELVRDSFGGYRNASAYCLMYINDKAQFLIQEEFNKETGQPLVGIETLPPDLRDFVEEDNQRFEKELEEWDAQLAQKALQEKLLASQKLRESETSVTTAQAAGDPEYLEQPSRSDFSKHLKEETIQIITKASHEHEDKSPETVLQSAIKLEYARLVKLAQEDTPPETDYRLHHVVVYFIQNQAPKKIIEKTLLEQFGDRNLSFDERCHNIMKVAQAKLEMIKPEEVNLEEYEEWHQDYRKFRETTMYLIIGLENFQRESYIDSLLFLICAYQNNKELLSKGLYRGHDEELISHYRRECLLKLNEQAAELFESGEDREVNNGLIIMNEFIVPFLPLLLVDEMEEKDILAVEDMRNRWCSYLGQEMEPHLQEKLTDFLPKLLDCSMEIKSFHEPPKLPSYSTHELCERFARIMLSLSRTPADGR
Procedure, shortened: as §1

USP28 = molecular target: T3, USP28 (UniProt Q96RU2)
T3 sequence (whole entry): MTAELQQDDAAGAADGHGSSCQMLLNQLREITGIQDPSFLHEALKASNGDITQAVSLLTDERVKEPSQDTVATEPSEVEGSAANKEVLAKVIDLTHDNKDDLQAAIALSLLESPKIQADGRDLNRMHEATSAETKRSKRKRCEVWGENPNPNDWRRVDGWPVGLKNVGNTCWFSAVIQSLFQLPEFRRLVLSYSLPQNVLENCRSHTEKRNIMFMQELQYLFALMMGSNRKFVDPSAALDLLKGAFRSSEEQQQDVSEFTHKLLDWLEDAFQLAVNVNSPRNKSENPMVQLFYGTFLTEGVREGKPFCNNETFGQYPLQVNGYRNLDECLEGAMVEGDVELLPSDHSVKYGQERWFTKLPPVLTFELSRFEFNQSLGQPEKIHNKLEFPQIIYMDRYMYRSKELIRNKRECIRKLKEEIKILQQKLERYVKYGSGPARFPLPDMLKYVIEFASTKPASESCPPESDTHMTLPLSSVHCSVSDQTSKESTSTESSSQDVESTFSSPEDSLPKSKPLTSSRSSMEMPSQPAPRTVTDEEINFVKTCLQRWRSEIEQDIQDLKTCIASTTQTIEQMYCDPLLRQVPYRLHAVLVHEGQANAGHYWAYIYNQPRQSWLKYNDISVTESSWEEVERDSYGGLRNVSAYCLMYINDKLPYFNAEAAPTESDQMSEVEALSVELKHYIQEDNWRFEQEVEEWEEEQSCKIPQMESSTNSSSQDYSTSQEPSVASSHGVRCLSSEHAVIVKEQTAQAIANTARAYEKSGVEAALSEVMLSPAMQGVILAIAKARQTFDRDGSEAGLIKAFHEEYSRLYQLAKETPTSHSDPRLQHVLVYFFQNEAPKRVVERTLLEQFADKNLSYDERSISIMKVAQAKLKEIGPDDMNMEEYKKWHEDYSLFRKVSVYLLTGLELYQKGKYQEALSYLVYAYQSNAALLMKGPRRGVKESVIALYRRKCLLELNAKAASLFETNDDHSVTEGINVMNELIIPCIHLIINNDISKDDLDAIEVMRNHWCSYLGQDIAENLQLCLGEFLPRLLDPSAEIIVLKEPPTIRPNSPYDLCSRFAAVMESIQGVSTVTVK
Procedure, shortened: as §1

Measured: log2 ratio of Biotin-Ahx-Ub-VS probe labelling

Chain of USP24 (Q9UPU5 whole entry): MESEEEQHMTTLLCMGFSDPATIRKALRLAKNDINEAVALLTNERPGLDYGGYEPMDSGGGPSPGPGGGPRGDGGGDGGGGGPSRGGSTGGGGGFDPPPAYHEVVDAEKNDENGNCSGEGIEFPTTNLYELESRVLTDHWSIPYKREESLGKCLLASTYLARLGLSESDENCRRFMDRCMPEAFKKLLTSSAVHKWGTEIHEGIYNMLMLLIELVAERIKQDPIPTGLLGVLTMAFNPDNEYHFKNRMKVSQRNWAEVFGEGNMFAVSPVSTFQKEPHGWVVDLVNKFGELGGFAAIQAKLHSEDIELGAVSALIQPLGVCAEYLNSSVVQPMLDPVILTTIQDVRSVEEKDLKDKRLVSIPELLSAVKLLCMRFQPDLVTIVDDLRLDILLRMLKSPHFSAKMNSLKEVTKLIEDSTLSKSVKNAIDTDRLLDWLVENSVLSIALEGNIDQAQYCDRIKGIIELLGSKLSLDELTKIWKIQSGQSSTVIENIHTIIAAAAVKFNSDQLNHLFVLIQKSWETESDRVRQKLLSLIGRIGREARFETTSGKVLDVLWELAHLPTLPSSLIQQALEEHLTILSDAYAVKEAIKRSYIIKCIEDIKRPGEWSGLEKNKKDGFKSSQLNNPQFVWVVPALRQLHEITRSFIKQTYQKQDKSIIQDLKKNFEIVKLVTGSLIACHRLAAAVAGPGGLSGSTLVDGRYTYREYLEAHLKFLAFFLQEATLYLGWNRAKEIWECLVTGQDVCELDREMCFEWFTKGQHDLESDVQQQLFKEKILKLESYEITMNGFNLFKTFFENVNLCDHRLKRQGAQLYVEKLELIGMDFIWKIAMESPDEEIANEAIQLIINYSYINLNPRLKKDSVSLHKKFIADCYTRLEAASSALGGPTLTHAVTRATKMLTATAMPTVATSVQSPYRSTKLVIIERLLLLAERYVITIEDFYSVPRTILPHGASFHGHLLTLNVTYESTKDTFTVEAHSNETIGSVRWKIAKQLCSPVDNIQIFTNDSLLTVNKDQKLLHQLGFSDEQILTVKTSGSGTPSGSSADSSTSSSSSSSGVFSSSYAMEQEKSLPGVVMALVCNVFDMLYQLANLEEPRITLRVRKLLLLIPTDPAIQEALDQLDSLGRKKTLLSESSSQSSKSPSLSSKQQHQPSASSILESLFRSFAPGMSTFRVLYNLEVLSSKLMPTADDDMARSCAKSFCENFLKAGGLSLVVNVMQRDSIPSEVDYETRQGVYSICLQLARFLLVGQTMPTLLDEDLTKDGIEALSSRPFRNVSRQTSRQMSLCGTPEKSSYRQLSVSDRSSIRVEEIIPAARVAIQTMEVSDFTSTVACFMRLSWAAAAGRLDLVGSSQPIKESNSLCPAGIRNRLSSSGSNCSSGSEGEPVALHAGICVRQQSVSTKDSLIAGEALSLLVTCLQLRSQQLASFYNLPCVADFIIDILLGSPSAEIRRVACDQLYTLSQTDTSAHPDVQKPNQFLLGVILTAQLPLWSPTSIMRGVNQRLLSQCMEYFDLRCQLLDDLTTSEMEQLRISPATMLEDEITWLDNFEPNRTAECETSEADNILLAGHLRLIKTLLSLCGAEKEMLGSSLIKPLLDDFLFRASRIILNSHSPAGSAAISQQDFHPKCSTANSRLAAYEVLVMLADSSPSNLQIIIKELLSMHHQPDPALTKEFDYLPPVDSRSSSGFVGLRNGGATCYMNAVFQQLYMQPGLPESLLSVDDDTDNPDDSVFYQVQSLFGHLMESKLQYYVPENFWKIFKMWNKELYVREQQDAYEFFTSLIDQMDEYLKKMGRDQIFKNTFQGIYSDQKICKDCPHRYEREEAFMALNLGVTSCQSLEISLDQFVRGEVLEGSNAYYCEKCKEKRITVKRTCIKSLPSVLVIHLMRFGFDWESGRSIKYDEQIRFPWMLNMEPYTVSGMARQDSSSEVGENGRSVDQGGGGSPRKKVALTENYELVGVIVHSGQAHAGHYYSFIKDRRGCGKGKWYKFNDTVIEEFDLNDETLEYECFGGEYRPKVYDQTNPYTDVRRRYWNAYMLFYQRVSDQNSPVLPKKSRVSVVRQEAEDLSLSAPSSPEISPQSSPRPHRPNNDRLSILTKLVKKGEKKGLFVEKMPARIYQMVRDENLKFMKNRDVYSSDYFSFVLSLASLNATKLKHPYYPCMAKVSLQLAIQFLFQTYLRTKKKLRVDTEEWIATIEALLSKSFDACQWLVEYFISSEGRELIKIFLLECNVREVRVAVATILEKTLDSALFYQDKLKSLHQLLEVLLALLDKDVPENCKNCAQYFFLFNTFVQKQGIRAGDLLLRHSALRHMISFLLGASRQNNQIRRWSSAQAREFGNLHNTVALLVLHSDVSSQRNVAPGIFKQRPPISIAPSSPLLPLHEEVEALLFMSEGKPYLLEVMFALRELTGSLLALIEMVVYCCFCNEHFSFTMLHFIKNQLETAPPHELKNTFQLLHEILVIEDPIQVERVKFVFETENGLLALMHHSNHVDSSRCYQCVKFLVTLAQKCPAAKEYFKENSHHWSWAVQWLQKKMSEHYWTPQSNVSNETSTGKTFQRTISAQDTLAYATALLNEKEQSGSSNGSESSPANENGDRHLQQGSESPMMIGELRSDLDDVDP

Cc1cccc2nc(CCNC(=O)CCl)cn12.Cl
inactive: USP19 -0.242 | USP24 -0.429 | USP25 -0.267 | USP28 -0.53
